This note sets out measurements from PubChem BioAssay.

Activity calls are given as the source filed them.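 The calls were made as follows: active = z-score of at least 1.8 in each of two replicates, scored against plate mean and spread of sample wells; inactive = the rest.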

The test in a line: galactose survival enhancers in mitochondrial complex I cybrids – cell-based, galactose medium, ATP luminescence, primary screen (AID 1645843).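 Also: positive z means more ATP and so rescue of galactose-driven cybrid death.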 The note with it: complex I mutant cybrid cells, 72 h, stronger effect = higher value.
Turning to `Cn1nc(NC(=O)Cn2ccc(-c3ccsc3)n2)c2ccccc21`, the z-score was 0.985 (inactive).
For `CCC1(CC)CC1C(=O)N1CCC(n2cc(C3CCCCC3)nn2)CC1` (stereo unspecified), the z-score was 0.07 (inactive).
Under `COCc1cn(CC2CCN(C(=O)CC3CCCCCC3)CC2)nn1` stands -0.465 (inactive); under `N#Cc1ccc(C(=O)N2CCNC(=O)C2Cc2ccccc2)cc1` (stereo unspecified), -0.47 (inactive).
Under `CC(=O)NCCC1CCN(C(=O)C(C)Oc2cc(C)c(Cl)c(C)c2)CC1` (stereo unspecified) stands -0.5 (inactive); under `Cc1nn(C)c(C)c1-c1ccnc(N2CCC(C(=O)NCc3ccccn3)CC2)n1`, 1.16 (inactive).
Turning to `O=C(c1ccccc1-c1nn[nH]n1)N1CCc2[nH]cnc2C1c1ccccn1` (stereo unspecified), the z-score was 0.23 (inactive).
Under `CC1(C)CCN(C(=O)c2cc(-c3cnc(C4CC4)nc3)nc3ccc(F)cc23)C1` stands -0.54 (inactive); under `COc1ccccc1CNC(=O)Nc1nnc(C)s1`, 4.88 (active); under `CC(C)Cc1cn(C2CCN(C(=O)CC3CCCCCC3)CC2)nn1`, 2.74 (active).
Under `CCn1ncc(NC(=O)Cn2ccc(C(=O)OC)n2)n1` stands -0.44 (inactive); under `O=C(Nc1ccncc1)c1ccc2c(c1)OCCO2`, 0.445 (inactive); under `CCCCCNC(=O)N1CCC2(CC1)Nc1ccccc1N(CC)C2=O`, -0.065 (inactive).
Under `COc1ccc(CCC(C)NC2CC(C)(C)NC(C)(C)C2)cc1` (stereo unspecified) stands -0.505 (inactive); under `COc1cccc(CC(=O)NCc2ccc(Cl)s2)c1`, -0.145 (inactive).
On to `CCOC(=O)c1ccc(N2CCC(c3ccccc3F)C2)nc1` (stereo unspecified), for which the z-score is -0.015 (inactive).
As to `Cc1cccc(C2CCCN(C(=O)c3cc(C(C)C)no3)C2)c1` (stereo unspecified), the z-score was 1.05 (inactive).
Under `CC(O)Cc1cn(CC2CCN(C(=O)C3CCCCCC3)CC2)nn1` (stereo unspecified) stands -0.51 (inactive); under `CCCC[C@@H]1C[C@@H]1C(=O)N1CCC(n2cc(C3CCCCC3)nn2)CC1`, 1.86 (inactive).
Under `O=C(c1ccc(OC2(C(=O)O)CCSCC2)cc1)N1CCOCC1` stands -0.515 (inactive); under `CN(C)Cc1cn(C2CCN(C(=O)C3CCCCCC3)CC2)nn1`, -0.49 (inactive).
Under `O=C1CC(C(=O)N2CCc3sccc3C2)c2cc(F)ccc2N1` (stereo unspecified) stands 4.16 (active); under `NC(=O)NCc1cn(CC2CCN(C(=O)C3CCCCCC3)CC2)nn1`, -0.565 (inactive).
In the case of `CC(C)C1=NOC(c2nc(C(C)c3ccccc3)no2)C1` (stereo unspecified), the z-score is -0.83 (inactive).
With `COc1cc(Cl)ccc1C(=O)N1CCC(Cn2cc(C3CC3)nn2)CC1`, the z-score was -0.63 (inactive).
With `CCCCc1cn(C2CCN(C(=O)[C@@H]3CCCO3)CC2)nn1`, the z-score is -0.55 (inactive).
